# Reference: PMC8384837, “Expanding the binding specificity for RNA recognition by a PUF domain”
# Changes are numbered by the printed parent chain.
# Legend:
# Assay in all cases: yeast three-hybrid, YBZ-1, SC-Leu-His + 0.5 mM 3-AT, 4 days
# Details in all cases: tags: N-Gal4 AD-HA kept; label: inside an RPR1-promoter hybrid RNA with tandem MS2 sites; ssRNA
# PUM1 PUF domain R8-IFR = PUM1 PUF domain R8-IFR (Homo sapiens, UniProt Q14671 828-1176, N1122I;Y1123F;Q1126R)
# Summary of the method: (§1)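 Sequencing with Illumina followed PCR amplification of the repeat regions from transformants grown four days on SC-Leu (input) or SC-Leu-His + 0.5 mM 3-AT (selection). The transformants were strain YBZ-1 with a LexA–MS2 coat fusion and a HIS3 reporter, carrying Pumilio-1 PUF domain libraries and matching RNA elements. The interaction score is the log change in variant frequency from input to selection, computed in log2 with a pseudocount of 1 for absent variants.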
# PUM1 PUF domain R1-NKR = PUM1 PUF domain R1-NKR (Homo sapiens, UniProt Q14671 828-1176, S863N;R864K;Q867R)
# Summary of the method: as §1
# PUM1 PUF domain R3-FCS = PUM1 PUF domain R3-FCS (Homo sapiens, UniProt Q14671 828-1176, C935F;R936C;Q939S)
# Summary of the method: as §1
# PUM1 PUF domain R3-IWS = PUM1 PUF domain R3-IWS (Homo sapiens, UniProt Q14671 828-1176, C935I;R936W;Q939S)
# Summary of the method: as §1
# PUM1 PUF domain R2-LFC = PUM1 PUF domain R2-LFC (Homo sapiens, UniProt Q14671 828-1176, N899L;Y900F;Q903C)
# Summary of the method: as §1
# PUM1 PUF domain R4-NRV = PUM1 PUF domain R4-NRV (Homo sapiens, UniProt Q14671 828-1176, H972R;Q975V)
# Summary of the method: as §1
# PUM1 PUF domain R4-WGR = PUM1 PUF domain R4-WGR (Homo sapiens, UniProt Q14671 828-1176, N971W;H972G;Q975R)
# Summary of the method: as §1
# PUM1 PUF domain R1-QVR = PUM1 PUF domain R1-QVR (Homo sapiens, UniProt Q14671 828-1176, S863Q;R864V;Q867R)
# Summary of the method: as §1
# PUM1 PUF domain R1-YSR = PUM1 PUF domain R1-YSR (Homo sapiens, UniProt Q14671 828-1176, S863Y;R864S;Q867R)
# Summary of the method: as §1
# PUM1 PUF domain R6-VYL = molecular target: T1, PUM1 PUF domain R6-VYL (Homo sapiens, UniProt Q14671 828-1176, N1043V;Q1047L)
# T1 sequence: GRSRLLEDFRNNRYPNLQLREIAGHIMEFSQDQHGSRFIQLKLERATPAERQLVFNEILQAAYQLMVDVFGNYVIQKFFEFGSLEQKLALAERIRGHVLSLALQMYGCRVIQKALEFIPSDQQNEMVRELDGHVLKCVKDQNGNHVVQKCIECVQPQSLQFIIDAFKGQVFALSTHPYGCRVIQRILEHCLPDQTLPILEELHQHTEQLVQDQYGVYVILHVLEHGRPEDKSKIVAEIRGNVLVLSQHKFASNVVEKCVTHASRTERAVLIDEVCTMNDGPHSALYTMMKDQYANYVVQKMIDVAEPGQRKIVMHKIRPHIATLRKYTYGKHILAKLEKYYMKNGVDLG
# Summary of the method: as §1
# PUM1 PUF domain R3-SRL = PUM1 PUF domain R3-SRL (Homo sapiens, UniProt Q14671 828-1176, C935S;Q939L)
# Summary of the method: as §1
# PUM1 PUF domain R3-PWH = PUM1 PUF domain R3-PWH (Homo sapiens, UniProt Q14671 828-1176, C935P;R936W;Q939H)
# Summary of the method: as §1
# PUM1 PUF domain R3-RNE = PUM1 PUF domain R3-RNE (Homo sapiens, UniProt Q14671 828-1176, C935R;R936N;Q939E)
# Summary of the method: as §1
# PUM1 PUF domain R3-EFL = PUM1 PUF domain R3-EFL (Homo sapiens, UniProt Q14671 828-1176, C935E;R936F;Q939L)
# Summary of the method: as §1
# PUM1 PUF domain R6-NHR = molecular target: T2, PUM1 PUF domain R6-NHR (Homo sapiens, UniProt Q14671 828-1176, Y1044H;Q1047R)
# T2 sequence: T1 sequence with V216N, Y217H, L220R
# Summary of the method: as §1
# PUM1 PUF domain R5-RAK = PUM1 PUF domain R5-RAK (Homo sapiens, UniProt Q14671 828-1176, C1007R;R1008A;Q1011K)
# Summary of the method: as §1
# PUM1 PUF domain R5-CQR = PUM1 PUF domain R5-CQR (Homo sapiens, UniProt Q14671 828-1176, R1008Q;Q1011R)
# Summary of the method: as §1
# PUM1 PUF domain R5-RND = PUM1 PUF domain R5-RND (Homo sapiens, UniProt Q14671 828-1176, C1007R;R1008N;Q1011D)
# Summary of the method: as §1
# PUM1 PUF domain R5-MRR = PUM1 PUF domain R5-MRR (Homo sapiens, UniProt Q14671 828-1176, C1007M;Q1011R)
# Summary of the method: as §1
# PUM1 PUF domain R3-CFD = PUM1 PUF domain R3-CFD (Homo sapiens, UniProt Q14671 828-1176, R936F;Q939D)
# Summary of the method: as §1
sequence,measurement,setting,value
GGCUAGAACUAGUGGAUCCCCCGGCGCCCGGCGGCUCGAGCCCGGGUAAGCGUAAAUAGUCUGCAUGCCGCCGGGCGCCAUGCCUGCAGGUCGACUCUAGAAAACAUG,binding signal,PUM1 PUF domain R8-IFR,4.56 log2 enrichment (interaction score)
GGCUAGAACUAGUGGAUCCCCCGGCGCCCGGCGGCUCGAGCCCGGGUAAGUGUAAAUGGUCUGCAUGCCGCCGGGCGCCAUGCCUGCAGGUCGACUCUAGAAAACAUG,binding signal,PUM1 PUF domain R1-NKR,1.8 log2 enrichment (interaction score)
GGCUAGAACUAGUGGAUCCCCCGGCGCCCGGCGGCUCGAGCCCGGGUAAGUGUAAGUAGUCUGCAUGCCGCCGGGCGCCAUGCCUGCAGGUCGACUCUAGAAAACAUG,binding signal,PUM1 PUF domain R3-FCS,5.25 log2 enrichment (interaction score)
same,binding signal,PUM1 PUF domain R3-IWS,6.08 log2 enrichment (interaction score)
GGCUAGAACUAGUGGAUCCCCCGGCGCCCGGCGGCUCGAGCCCGGGUAAGUGUAAAAAGUCUGCAUGCCGCCGGGCGCCAUGCCUGCAGGUCGACUCUAGAAAACAUG,binding signal,PUM1 PUF domain R2-LFC,3.16 log2 enrichment (interaction score)
GGCUAGAACUAGUGGAUCCCCCGGCGCCCGGCGGCUCGAGCCCGGGUAAGUGUAUAUAGUCUGCAUGCCGCCGGGCGCCAUGCCUGCAGGUCGACUCUAGAAAACAUG,binding signal,PUM1 PUF domain R4-NRV,2.52 log2 enrichment (interaction score)
same,binding signal,PUM1 PUF domain R4-WGR,3.49 log2 enrichment (interaction score)
GGCUAGAACUAGUGGAUCCCCCGGCGCCCGGCGGCUCGAGCCCGGGUAAGUGUACAUAGUCUGCAUGCCGCCGGGCGCCAUGCCUGCAGGUCGACUCUAGAAAACAUG,binding signal,PUM1 PUF domain R4-NRV,1.97 log2 enrichment (interaction score)
same,binding signal,PUM1 PUF domain R4-WGR,3.78 log2 enrichment (interaction score)
GGCUAGAACUAGUGGAUCCCCCGGCGCCCGGCGGCUCGAGCCCGGGUAAGUGUAAAUCGUCUGCAUGCCGCCGGGCGCCAUGCCUGCAGGUCGACUCUAGAAAACAUG,binding signal,PUM1 PUF domain R1-QVR,3.01 log2 enrichment (interaction score)
same,binding signal,PUM1 PUF domain R1-NKR,3.94 log2 enrichment (interaction score)
same,binding signal,PUM1 PUF domain R1-YSR,4.84 log2 enrichment (interaction score)
GGCUAGAACUAGUGGAUCCCCCGGCGCCCGGCGGCUCGAGCCCGGGUAAGUGAAAAUAGUCUGCAUGCCGCCGGGCGCCAUGCCUGCAGGUCGACUCUAGAAAACAUG,binding signal,PUM1 PUF domain R6-VYL,6.07 log2 enrichment (interaction score)
GGCUAGAACUAGUGGAUCCCCCGGCGCCCGGCGGCUCGAGCCCGGGUAAGUGUAAUUAGUCUGCAUGCCGCCGGGCGCCAUGCCUGCAGGUCGACUCUAGAAAACAUG,binding signal,PUM1 PUF domain R3-SRL,1.51 log2 enrichment (interaction score)
same,binding signal,PUM1 PUF domain R3-PWH,4.06 log2 enrichment (interaction score)
same,binding signal,PUM1 PUF domain R3-RNE,2.81 log2 enrichment (interaction score)
same,binding signal,PUM1 PUF domain R3-EFL,2.29 log2 enrichment (interaction score)
GGCUAGAACUAGUGGAUCCCCCGGCGCCCGGCGGCUCGAGCCCGGGUAAGUGUAAAUUGUCUGCAUGCCGCCGGGCGCCAUGCCUGCAGGUCGACUCUAGAAAACAUG,binding signal,PUM1 PUF domain R1-QVR,1.47 log2 enrichment (interaction score)
same,binding signal,PUM1 PUF domain R1-YSR,5.97 log2 enrichment (interaction score)
GGCUAGAACUAGUGGAUCCCCCGGCGCCCGGCGGCUCGAGCCCGGGUAAGUGCAAAUAGUCUGCAUGCCGCCGGGCGCCAUGCCUGCAGGUCGACUCUAGAAAACAUG,binding signal,PUM1 PUF domain R6-NHR,5.94 log2 enrichment (interaction score)
GGCUAGAACUAGUGGAUCCCCCGGCGCCCGGCGGCUCGAGCCCGGGUAAGUGUUAAUAGUCUGCAUGCCGCCGGGCGCCAUGCCUGCAGGUCGACUCUAGAAAACAUG,binding signal,PUM1 PUF domain R5-RAK,3.4 log2 enrichment (interaction score)
same,binding signal,PUM1 PUF domain R5-CQR,3.55 log2 enrichment (interaction score)
GGCUAGAACUAGUGGAUCCCCCGGCGCCCGGCGGCUCGAGCCCGGGUAAGUGUGAAUAGUCUGCAUGCCGCCGGGCGCCAUGCCUGCAGGUCGACUCUAGAAAACAUG,binding signal,PUM1 PUF domain R5-CQR,0.8 log2 enrichment (interaction score)
GGCUAGAACUAGUGGAUCCCCCGGCGCCCGGCGGCUCGAGCCCGGGUAAGUGUCAAUAGUCUGCAUGCCGCCGGGCGCCAUGCCUGCAGGUCGACUCUAGAAAACAUG,binding signal,PUM1 PUF domain R5-RND,5.27 log2 enrichment (interaction score)
same,binding signal,PUM1 PUF domain R5-RAK,3.03 log2 enrichment (interaction score)
same,binding signal,PUM1 PUF domain R5-MRR,4.14 log2 enrichment (interaction score)
GGCUAGAACUAGUGGAUCCCCCGGCGCCCGGCGGCUCGAGCCCGGGUAAGUGUAAAUAGUCUGCAUGCCGCCGGGCGCCAUGCCUGCAGGUCGACUCUAGAAAACAUG,binding signal,PUM1 PUF domain R4-NRV,1.46 log2 enrichment (interaction score)
same,binding signal,PUM1 PUF domain R5-RND,0.31 log2 enrichment (interaction score)
same,binding signal,PUM1 PUF domain R3-SRL,3.65 log2 enrichment (interaction score)
same,binding signal,PUM1 PUF domain R4-WGR,0.32 log2 enrichment (interaction score)
same,binding signal,PUM1 PUF domain R6-VYL,0.58 log2 enrichment (interaction score)
same,binding signal,PUM1 PUF domain R3-CFD,3.85 log2 enrichment (interaction score)
same,binding signal,PUM1 PUF domain R5-MRR,1.43 log2 enrichment (interaction score)
same,binding signal,PUM1 PUF domain R3-EFL,5.34 log2 enrichment (interaction score)
